Consider 33 compounds from PubChem BioAssay (NCATS).

Each structure is given as a SMILES string. Inconclusive results are not listed. Where a call stands in place of a potency, no number is given. Calls of active or inactive are those of the source. Calls come from the whole dose curve; as a rule, active = well fitted curve in the direction sought with a large enough effect; inconclusive = small, poorly fitted or top-dose-only effect, or another doubt; inactive = no such curve, though single readings can be large; an effect the other way counts as inactive or inconclusive.

The target of the first test is Calcium and integrin-binding protein 1 (Homo sapiens) (UniProt Q99828). Description: Primary qHTS for Identification of Calcium Integrin Binding Protein 1 (CIB1) Competitor (AID 1508620). Note: top concentration of the series differs between compounds. As to conditions: CIB1-GST / FITC-alphaIIb peptide fluorescence polarization; series mostly up to 114 µM. Put shortly: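 Fluorescence polarization competition: GST-tagged CIB1 (1 uM final) preincubated with compound 15 min at room temperature, then FITC-labelled alphaIIb peptide (100 nM final) added. After 15 min at room temperature, polarization read at Ex 480/Em 540.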
Sequence of Calcium and integrin-binding protein 1 (Homo sapiens) (Q99828 whole entry, looked up): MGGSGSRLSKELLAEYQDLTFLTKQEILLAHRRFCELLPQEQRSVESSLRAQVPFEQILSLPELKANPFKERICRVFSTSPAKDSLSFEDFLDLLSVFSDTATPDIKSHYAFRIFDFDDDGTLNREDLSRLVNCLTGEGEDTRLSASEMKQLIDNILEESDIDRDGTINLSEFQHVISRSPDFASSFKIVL
(In general: Quantitative high-throughput screening tests each substance at several concentrations.)
Take `O=c1[nH]c(=O)c2[nH]c(=O)[nH]c2[nH]1`: the outcome was inactive.

As for `O=c1cc[nH]c(=O)[nH]1`, the outcome was inactive. Same read-out and setting: under `C[C@@H]1CCN(C(=O)[C@H](CCCN=C(N)N)NS(=O)(=O)c2cccc3c2NC[C@H](C)C3)[C@@H](C(=O)O)C1` stands “inactive”. For `O=C(O)c1ccccc1O`, the outcome was inactive.

In the case of `CC(=O)Oc1ccc(C2(c3ccc(OC(C)=O)cc3)C(=O)Nc3ccccc32)cc1`, the result was inactive. Turning to `C[C@@H]1CC[C@@]2(OC1)O[C@H]1C[C@H]3[C@@H]4CC[C@H]5C[C@@H](O)CC[C@]5(C)[C@H]4CC(=O)[C@]3(C)[C@H]1[C@@H]2C`, the activity change, negative = inhibition was -1.41% [at 12.4 µM] (inactive). For the compound `CCCCN(CCCC)CCCOC(=O)c1ccc(N)cc1`, the result was inactive. In the case of `c1ccc2c(CC3=NCCN3)cccc2c1`, the result was inactive. Turning to `CCCc1c(OCCCCc2nn[nH]n2)ccc(C(C)=O)c1O`, the outcome was inactive. The same measure, in the same setting: then `CC1(C)OC(=O)NC1=O`, with “inactive”; and `CS(=O)(=O)c1ccc([C@@H](O)[C@@H](CF)NC(=O)C(Cl)Cl)cc1`, with “inactive”. On to `C[C@@H]1C[C@H]2[C@@H]3C[C@H](F)C4=CC(=O)C=C[C@]4(C)[C@@]3(F)[C@@H](O)C[C@]2(C)[C@@]1(O)C(=O)CO`, for which the outcome was inactive.

Turning to `COc1cc2[nH]c(=O)[nH]c(=O)c2cc1OC`, the outcome was inactive. For the compound `COc1ccc2cc1Oc1ccc(cc1)C[C@H]1c3c(cc4c(c3Oc3cc5c(cc3OC)CCN(C)[C@@H]5C2)OCO4)CCN1C`, the result was inactive. The same measure, in the same setting: then `CC(=O)Oc1c(C)c(C)c2c(c1C)CC[C@@](C)(CCC[C@H](C)CCC[C@H](C)CCCC(C)C)O2`, with “inactive”; and `Cc1cccc(C)c1NC(=O)CN(CC(=O)O)CC(=O)O`, with “inactive”. On the same count and under the same terms, under `CCCCOC(=O)c1ccc(O)cc1` stands “inactive”; under `COc1ccc2c(c1)C(=O)N(CCc1ccc(S(=O)(=O)NC(=O)NC3CCCCC3)cc1)C(=O)C2(C)C`, “inactive”. The same measure, in the same setting: then `O=C(O)CN1C(=O)c2cccc3cccc(c23)C1=O`, with “inactive”; and `CCN(CC)C(=O)Nc1ccc(OCC(O)CNC(C)(C)C)c(C(C)=O)c1` (centres undefined), with “inactive”.

`CC(=O)O[C@@]12CO[C@@H]1C[C@H](O)[C@@]1(C)C(=O)[C@H](O)C3=C(C)[C@@H](OC(=O)[C@H](O)[C@@H](NC(=O)OC(C)(C)C)c4ccccc4)C[C@@](O)([C@@H](OC(=O)c4ccccc4)[C@H]21)C3(C)C`: the outcome was inactive.

For the compound `O=C1NS(=O)(=O)c2ccccc21`, the outcome was inactive. Regarding `O=c1cc[nH]c(=S)[nH]1`, the outcome was inactive. The same measure, in the same setting: then `CCCCCCCCCCCCCCCCCCOCC(O)CO` (centres undefined), with “inactive”. Same read-out and setting: under `Oc1cn2c(n1)Nc1ccc(Cl)c(Cl)c1C2` stands “inactive”; under `CC[N+](CC)(CC)CCOc1ccc(/C=C/c2ccccc2)cc1`, “inactive”. On the same count and under the same terms, then `CCOC(=O)c1ccc(O)cc1`, with “inactive”. For the compound `CC(=O)Nc1ccc(/C=N/NC(N)=S)cc1`, the outcome was inactive. On the same count and under the same terms, then `NC(=O)NC(=O)Cc1ccccc1`, with “inactive”; and `CCCCOc1cc(C(=O)OCCN(CC)CC)ccc1N`, with “inactive”.

Tested on in a further test: not listed separately
Kind of test: Primary qHTS for small molecule stabilizers of the endoplasmic reticulum resident proteome: Secreted ER Calcium Modulated Protein (SERCaMP) assay (AID 1508630). Particulars: SH-SY5Y GLuc-SERCaMP (Gaussia luciferase released on ER calcium loss) secretion, thapsigargin, luminescence; series mostly up to 38.4 µM. Put shortly: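 GLuc-SERCaMP-expressing SH-SY5Y cells, pretreated 16 h with compound, are challenged with thapsigargin to empty ER calcium stores; after 4 h, coelenterazine is added directly to the medium and luminescence is imaged.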
Turning to `O=c1[nH]c(=O)c2[nH]c(=O)[nH]c2[nH]1`, the activity change, negative = inhibition is -1.24% [at 7.35 µM] (inactive).

On to `O=c1cc[nH]c(=O)[nH]1`, for which the Potency entry is “inactive”. Take `O=C(O)c1ccccc1O`: the Potency entry was “inactive”. For `C[C@@H]1CC[C@@]2(OC1)O[C@H]1C[C@H]3[C@@H]4CC[C@H]5C[C@@H](O)CC[C@]5(C)[C@H]4CC(=O)[C@]3(C)[C@H]1[C@@H]2C`, the activity change, negative = inhibition was -13.5% [at 3.88 µM] (inactive).

Take `c1ccc2c(CC3=NCCN3)cccc2c1`: the Potency result is “inactive”.

Turning to `CCCc1c(OCCCCc2nn[nH]n2)ccc(C(C)=O)c1O`, the Potency result is “inactive”. Same read-out and setting: under `Oc1cccc(O)c1` stands “inactive”; under `C[C@@H]1C[C@H]2[C@@H]3C[C@H](F)C4=CC(=O)C=C[C@]4(C)[C@@]3(F)[C@@H](O)C[C@]2(C)[C@@]1(O)C(=O)CO`, “inactive”; under `COc1cc2[nH]c(=O)[nH]c(=O)c2cc1OC`, “inactive”. On the same count and under the same terms, under `COc1ccc2cc1Oc1ccc(cc1)C[C@H]1c3c(cc4c(c3Oc3cc5c(cc3OC)CCN(C)[C@@H]5C2)OCO4)CCN1C` stands “inactive”. Take `O=C1O[C@H](CO)[C@@H](O)[C@H](O)[C@H]1O`: the Potency result was “inactive”. Still for that read-out and setting: under `O=C(O)c1ccccn1` stands “inactive”. On the same count and under the same terms, under `COc1ccc2c(c1)C(=O)N(CCc1ccc(S(=O)(=O)NC(=O)NC3CCCCC3)cc1)C(=O)C2(C)C` stands “inactive”; under `O=C(O)CN1C(=O)c2cccc3cccc(c23)C1=O`, “inactive”; under `CCN(CC)C(=O)Nc1ccc(OCC(O)CNC(C)(C)C)c(C(C)=O)c1` (centres undefined), “inactive”.

Consider `CC(=O)O[C@@]12CO[C@@H]1C[C@H](O)[C@@]1(C)C(=O)[C@H](O)C3=C(C)[C@@H](OC(=O)[C@H](O)[C@@H](NC(=O)OC(C)(C)C)c4ccccc4)C[C@@](O)([C@@H](OC(=O)c4ccccc4)[C@H]21)C3(C)C`, for which the Potency entry is “inactive”. Same read-out and setting: under `O=C1NS(=O)(=O)c2ccccc21` stands “inactive”. In the case of `O=c1cc[nH]c(=S)[nH]1`, the Potency result was “inactive”. Consider `CCCCCCCCCCCCCCCCCCOCC(O)CO` (centres undefined), for which the Potency entry is “inactive”. On the same count and under the same terms, then `CC[N+](CC)(CC)CCOc1ccc(/C=C/c2ccccc2)cc1`, with “inactive”. As for `CCOC(=O)c1ccc(O)cc1`, the Potency entry is “inactive”. Same read-out and setting: under `CC(=O)Nc1ccc(/C=N/NC(N)=S)cc1` stands “inactive”; under `NC(=O)NC(=O)Cc1ccccc1`, “inactive”. In the case of `CCCCOc1cc(C(=O)OCCN(CC)CC)ccc1N`, the Potency entry was “inactive”.
